Measurements taken from article PMC7862700, “An all-to-all approach to the identification of sequence-specific readers for epigenetic DNA modifications on cytosine”.

Tests used:
Experiment in all cases: DAPPL (digital affinity profiling via proximity ligation, sequencing); 10 mM Tris-HCl pH 7.5, 50 mM NaCl, 1 mM DTT, 4% glycerol, room temperature, 30 min; GST-TFs on glutathione beads, 16-mer random dsDNA library, 0.1% formaldehyde crosslink after washing; high values mean tight binding
Settings in all cases: protein: recombinant; tags: N-terminal GST; dsDNA, one strand shown
[1] = molecular target: T1, GABPA (Homo sapiens, UniProt Q06546 1-454)
T1 sequence: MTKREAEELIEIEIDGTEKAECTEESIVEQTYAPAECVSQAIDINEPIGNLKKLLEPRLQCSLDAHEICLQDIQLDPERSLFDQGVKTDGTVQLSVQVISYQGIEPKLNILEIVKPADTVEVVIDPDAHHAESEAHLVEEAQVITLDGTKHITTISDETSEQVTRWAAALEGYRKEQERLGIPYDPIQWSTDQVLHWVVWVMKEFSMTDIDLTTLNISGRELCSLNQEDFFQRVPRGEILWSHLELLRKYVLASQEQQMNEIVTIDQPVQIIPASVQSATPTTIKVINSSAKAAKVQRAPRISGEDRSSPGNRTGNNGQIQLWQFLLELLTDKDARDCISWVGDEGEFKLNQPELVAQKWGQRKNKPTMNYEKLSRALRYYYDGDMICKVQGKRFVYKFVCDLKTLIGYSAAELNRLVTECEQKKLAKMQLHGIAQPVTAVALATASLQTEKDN
Summary of the method: (§1)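 Human transcription factors were made in yeast as GST fusions, captured on glutathione beads and barcoded with DNA. With a tag-only sample included, the pool was incubated with 200 nmole of a random double-stranded 16-mer DNA library in Tris/NaCl/DTT/glycerol buffer at room temperature for 30 min, then crosslinked with 0.1% formaldehyde after washing, ligated by proximity, amplified and sequenced. For binding signal, each hexamer's read frequency for a factor is divided by its frequency for the tag-only sample.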

[2] = molecular target: T2, ERG (Homo sapiens, UniProt P11308 1-479)
T2 sequence: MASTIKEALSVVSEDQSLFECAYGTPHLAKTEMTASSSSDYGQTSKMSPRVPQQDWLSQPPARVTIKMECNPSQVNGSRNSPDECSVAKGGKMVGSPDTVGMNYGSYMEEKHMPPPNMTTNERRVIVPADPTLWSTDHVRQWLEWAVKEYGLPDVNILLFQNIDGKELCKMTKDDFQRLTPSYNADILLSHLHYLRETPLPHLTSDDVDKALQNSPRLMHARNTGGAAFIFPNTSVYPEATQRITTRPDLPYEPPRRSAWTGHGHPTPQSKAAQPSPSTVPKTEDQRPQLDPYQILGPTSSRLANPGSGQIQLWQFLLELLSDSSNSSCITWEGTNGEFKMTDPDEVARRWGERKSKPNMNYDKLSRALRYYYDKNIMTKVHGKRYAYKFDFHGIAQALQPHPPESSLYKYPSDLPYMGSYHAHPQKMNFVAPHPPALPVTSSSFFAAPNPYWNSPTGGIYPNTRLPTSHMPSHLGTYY
Summary of the method: as §1

[3] = molecular target: ELF1 (Homo sapiens, UniProt P32519 1-619)
ELF1, sequence (P32519 whole entry): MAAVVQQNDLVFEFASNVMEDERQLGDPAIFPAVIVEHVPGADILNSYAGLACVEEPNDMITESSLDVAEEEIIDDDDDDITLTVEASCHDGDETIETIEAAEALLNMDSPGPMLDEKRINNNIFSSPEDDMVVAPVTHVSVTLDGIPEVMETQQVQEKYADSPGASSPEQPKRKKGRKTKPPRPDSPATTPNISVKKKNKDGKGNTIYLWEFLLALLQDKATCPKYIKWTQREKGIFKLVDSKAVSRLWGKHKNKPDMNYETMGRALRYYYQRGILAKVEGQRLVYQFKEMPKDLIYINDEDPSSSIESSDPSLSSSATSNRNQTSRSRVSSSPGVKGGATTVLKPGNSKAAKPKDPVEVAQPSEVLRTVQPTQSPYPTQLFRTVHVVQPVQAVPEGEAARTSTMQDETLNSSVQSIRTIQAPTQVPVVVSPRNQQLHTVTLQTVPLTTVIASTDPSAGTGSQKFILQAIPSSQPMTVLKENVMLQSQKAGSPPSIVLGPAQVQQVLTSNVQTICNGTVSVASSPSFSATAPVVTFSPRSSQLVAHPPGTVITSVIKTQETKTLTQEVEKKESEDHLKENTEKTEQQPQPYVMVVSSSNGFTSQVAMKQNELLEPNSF
Summary of the method: as §1

[4] = molecular target: T3, EHF (Homo sapiens, UniProt Q9NZC4 1-300)
T3 sequence: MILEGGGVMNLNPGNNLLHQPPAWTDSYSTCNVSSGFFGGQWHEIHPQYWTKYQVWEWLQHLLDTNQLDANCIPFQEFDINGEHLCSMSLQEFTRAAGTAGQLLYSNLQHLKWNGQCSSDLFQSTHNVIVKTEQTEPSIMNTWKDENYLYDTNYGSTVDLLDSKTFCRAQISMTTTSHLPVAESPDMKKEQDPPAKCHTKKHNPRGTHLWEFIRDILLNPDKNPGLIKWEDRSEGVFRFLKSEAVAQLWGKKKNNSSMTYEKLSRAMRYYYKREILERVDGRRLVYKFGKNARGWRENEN
Summary of the method: as §1

[5] = molecular target: T4, SPIC (Homo sapiens, UniProt Q8N5J4 1-248)
T4 sequence: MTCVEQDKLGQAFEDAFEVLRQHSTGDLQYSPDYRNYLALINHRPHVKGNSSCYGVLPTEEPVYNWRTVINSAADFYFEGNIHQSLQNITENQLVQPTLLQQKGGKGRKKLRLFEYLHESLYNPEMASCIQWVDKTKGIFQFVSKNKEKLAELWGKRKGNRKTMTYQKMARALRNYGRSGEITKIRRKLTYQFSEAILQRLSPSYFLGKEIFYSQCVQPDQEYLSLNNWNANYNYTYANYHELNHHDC
Summary of the method: as §1

[6] = molecular target: ELF4 (Homo sapiens, UniProt Q99607 1-663)
ELF4, sequence (Q99607 whole entry): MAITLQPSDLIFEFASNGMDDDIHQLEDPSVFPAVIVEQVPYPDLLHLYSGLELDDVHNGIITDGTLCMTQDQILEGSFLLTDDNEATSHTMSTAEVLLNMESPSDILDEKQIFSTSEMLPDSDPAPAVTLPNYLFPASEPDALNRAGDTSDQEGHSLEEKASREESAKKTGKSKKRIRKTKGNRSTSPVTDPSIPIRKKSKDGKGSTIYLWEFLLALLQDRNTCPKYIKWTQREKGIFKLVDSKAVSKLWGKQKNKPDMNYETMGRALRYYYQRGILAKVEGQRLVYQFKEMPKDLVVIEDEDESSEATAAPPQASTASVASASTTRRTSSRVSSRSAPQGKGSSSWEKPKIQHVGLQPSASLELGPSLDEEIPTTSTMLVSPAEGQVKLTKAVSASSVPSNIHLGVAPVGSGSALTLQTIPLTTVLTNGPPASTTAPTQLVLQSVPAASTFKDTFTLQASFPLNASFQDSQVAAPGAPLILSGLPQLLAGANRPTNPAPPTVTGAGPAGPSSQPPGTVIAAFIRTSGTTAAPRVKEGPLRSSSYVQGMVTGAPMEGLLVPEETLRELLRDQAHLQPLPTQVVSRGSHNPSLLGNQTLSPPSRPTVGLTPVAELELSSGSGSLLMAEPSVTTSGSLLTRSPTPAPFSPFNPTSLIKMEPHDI
Summary of the method: as §1

[7] = molecular target: T5, ELK4 (Homo sapiens, UniProt P28324-2 1-405)
T5 sequence: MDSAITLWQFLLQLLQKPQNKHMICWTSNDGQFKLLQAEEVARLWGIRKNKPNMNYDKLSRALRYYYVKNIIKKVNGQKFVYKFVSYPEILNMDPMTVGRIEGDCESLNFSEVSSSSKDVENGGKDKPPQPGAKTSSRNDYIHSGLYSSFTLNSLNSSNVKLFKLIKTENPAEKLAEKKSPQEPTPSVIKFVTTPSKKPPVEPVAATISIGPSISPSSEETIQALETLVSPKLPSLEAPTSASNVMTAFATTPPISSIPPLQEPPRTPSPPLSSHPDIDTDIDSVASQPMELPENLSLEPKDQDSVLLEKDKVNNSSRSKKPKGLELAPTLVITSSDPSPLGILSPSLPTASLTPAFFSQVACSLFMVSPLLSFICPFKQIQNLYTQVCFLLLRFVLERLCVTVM
Summary of the method: as §1

[8] = molecular target: T6, ELF3 (Homo sapiens, UniProt P78545 1-371)
T6 sequence: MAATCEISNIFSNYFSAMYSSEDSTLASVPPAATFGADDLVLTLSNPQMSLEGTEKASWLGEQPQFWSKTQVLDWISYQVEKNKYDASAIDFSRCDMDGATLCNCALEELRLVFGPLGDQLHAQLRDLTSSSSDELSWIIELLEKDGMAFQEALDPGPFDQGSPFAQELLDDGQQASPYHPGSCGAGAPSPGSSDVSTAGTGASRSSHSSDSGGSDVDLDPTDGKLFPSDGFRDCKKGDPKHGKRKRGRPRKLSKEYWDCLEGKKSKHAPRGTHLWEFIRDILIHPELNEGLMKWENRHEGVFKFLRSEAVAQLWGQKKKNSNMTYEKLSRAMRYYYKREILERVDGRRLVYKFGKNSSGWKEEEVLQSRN
Summary of the method: as §1

[9] = molecular target: T7, ETV3L (Homo sapiens, UniProt Q6ZN32 1-361)
T7 sequence: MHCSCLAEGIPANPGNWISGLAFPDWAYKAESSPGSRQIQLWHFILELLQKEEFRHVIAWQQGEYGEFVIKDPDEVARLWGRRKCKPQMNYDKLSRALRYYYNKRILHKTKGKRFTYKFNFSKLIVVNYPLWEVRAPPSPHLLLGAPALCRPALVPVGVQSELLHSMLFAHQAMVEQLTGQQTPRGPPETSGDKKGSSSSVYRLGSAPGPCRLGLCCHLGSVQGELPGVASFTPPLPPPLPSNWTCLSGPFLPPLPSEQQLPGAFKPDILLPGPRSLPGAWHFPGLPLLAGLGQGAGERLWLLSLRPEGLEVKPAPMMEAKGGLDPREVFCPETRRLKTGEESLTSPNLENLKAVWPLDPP
Summary of the method: as §1

[10] = molecular target: T8, ETS2 (Homo sapiens, UniProt P15036 1-469)
T8 sequence: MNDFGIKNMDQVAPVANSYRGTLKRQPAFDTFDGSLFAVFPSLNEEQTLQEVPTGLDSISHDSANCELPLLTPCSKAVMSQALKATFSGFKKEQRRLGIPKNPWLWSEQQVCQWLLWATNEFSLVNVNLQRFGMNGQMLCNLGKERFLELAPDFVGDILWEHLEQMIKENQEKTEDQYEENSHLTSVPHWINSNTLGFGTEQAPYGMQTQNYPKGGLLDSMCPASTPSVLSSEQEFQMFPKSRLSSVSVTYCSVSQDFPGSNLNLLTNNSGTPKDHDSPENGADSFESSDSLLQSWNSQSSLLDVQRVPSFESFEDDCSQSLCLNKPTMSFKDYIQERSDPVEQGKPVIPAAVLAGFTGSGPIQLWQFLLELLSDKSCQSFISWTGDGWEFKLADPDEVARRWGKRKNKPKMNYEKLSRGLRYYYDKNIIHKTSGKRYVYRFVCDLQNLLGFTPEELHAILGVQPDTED
Summary of the method: as §1

[11] = molecular target: T9, SPDEF (Homo sapiens, UniProt O95238 1-335)
T9 sequence: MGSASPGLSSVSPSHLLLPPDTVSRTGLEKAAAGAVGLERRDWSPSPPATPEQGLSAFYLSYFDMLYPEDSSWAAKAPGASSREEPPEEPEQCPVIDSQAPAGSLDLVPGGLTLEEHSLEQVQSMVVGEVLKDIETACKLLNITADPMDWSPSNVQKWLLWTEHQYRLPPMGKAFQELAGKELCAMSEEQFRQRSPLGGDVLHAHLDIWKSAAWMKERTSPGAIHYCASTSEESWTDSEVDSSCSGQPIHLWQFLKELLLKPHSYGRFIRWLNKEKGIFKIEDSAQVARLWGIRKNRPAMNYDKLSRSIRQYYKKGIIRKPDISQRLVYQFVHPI
Summary of the method: as §1

[12] = molecular target: T10, ETV7 (Homo sapiens, UniProt Q9Y603 1-341)
T10 sequence: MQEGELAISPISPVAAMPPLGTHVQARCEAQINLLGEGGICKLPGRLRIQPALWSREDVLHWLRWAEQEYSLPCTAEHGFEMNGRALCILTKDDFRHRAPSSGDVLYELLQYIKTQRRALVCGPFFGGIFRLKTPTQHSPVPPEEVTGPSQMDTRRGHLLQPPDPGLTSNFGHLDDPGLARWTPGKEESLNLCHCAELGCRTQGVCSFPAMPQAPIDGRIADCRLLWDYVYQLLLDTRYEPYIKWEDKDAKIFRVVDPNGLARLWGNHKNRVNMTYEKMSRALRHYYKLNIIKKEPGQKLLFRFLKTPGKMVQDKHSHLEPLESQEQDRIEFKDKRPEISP
Summary of the method: as §1

[13] = molecular target: T11, ETV3 (Homo sapiens, UniProt P41162-2 1-143)
T11 sequence: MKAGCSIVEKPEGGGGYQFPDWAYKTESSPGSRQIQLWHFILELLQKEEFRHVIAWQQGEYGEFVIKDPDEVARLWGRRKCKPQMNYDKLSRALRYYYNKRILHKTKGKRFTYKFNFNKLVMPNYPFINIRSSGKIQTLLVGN
Summary of the method: as §1

[14] = molecular target: ETV6 (Homo sapiens, UniProt P41212 1-452)
ETV6, sequence (P41212 whole entry): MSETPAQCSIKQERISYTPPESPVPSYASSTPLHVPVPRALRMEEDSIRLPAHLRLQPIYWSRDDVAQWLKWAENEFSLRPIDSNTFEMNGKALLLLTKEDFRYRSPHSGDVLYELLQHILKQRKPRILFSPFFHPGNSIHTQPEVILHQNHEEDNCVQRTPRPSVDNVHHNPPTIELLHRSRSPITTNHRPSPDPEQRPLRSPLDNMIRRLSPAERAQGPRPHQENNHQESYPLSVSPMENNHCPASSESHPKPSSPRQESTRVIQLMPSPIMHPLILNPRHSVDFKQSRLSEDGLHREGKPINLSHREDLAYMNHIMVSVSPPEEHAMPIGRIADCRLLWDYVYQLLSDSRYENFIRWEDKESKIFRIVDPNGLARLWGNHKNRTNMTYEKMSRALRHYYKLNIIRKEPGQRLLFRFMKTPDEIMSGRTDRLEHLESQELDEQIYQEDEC
Summary of the method: as §1

Q: CATGCG was tested. Which binding signal [1] did it give?
A: Its binding signal is 1.06 fold enrichment (6-mer frequency, TF over GST control).

Q: What about the binding signal [2] of the same sequence?
A: Its binding signal is 1.03 fold enrichment (6-mer frequency, TF over GST control).

Q: What about the binding signal [3] of the same sequence?
A: The binding signal was 1.07 fold enrichment (6-mer frequency, TF over GST control).

Q: And the binding signal [4]?
A: Its binding signal is 1.06 fold enrichment (6-mer frequency, TF over GST control).

Q: And the binding signal [5]?
A: The binding signal was 1 fold enrichment (6-mer frequency, TF over GST control).

Q: What about the binding signal [6] of the same sequence?
A: Its binding signal is 1.02 fold enrichment (6-mer frequency, TF over GST control).

Q: And the binding signal [7]?
A: The binding signal was 1.11 fold enrichment (6-mer frequency, TF over GST control).

Q: What about the binding signal [8] of the same sequence?
A: The binding signal was 1.29 fold enrichment (6-mer frequency, TF over GST control).

Q: And the binding signal [9]?
A: Its binding signal is 1.01 fold enrichment (6-mer frequency, TF over GST control).

Q: And the binding signal [10]?
A: The binding signal was 1 fold enrichment (6-mer frequency, TF over GST control).

Q: What about the binding signal [11] of the same sequence?
A: The binding signal was 1.01 fold enrichment (6-mer frequency, TF over GST control).

Q: What about the binding signal [12] of the same sequence?
A: Its binding signal is 1.21 fold enrichment (6-mer frequency, TF over GST control).

Q: What about the binding signal [13] of the same sequence?
A: Its binding signal is 1.03 fold enrichment (6-mer frequency, TF over GST control).

Q: What about the binding signal [14] of the same sequence?
A: Its binding signal is 1.16 fold enrichment (6-mer frequency, TF over GST control).
